Tested on: VDR:RXRa (NR concentration 270 nM, RXRa partner concentration 90 nM)
Experiment: PBM binding z-score (relative to random genomic background probes); higher = stronger binding; sequences stand for … in GC…GCGATTGACAGCGTAGAATGAAGG
Procedure: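 Protein-binding microarray (Agilent 4x180K custom design, double-stranded 60-nt probes: 5' GC cap, 34-nt variable region, 24-nt constant primer region; full probe sequence given). Purified or IVT nuclear receptor:RXRα heterodimers (3:1 NR:RXRα, mostly 270:90 nM) or homodimers were incubated for 1 h in PBS with 2% milk and no ligand, then detected with Alexa488 antibodies. Fluorescence from o1-orientation probes (~5 replicates averaged) was converted to z-scores against 500 random hg19 background probes. Variable regions are seed direct-repeat (DR0–DR5) sites, all their single-nucleotide variants and half-site ablations.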

Sequence | PBM binding z-score
TCTGCTAGGTCAGTTGGTCAGATAACGAGCTGCC | 0.238
TCATCTAGGTAAAAGGTGAAAGTCGGTGTGGTAA | 1.5
AGTCAAAGTTCATCTAGGTAGCGTAAGATATGCT | 4.94
CGTCCAAGGTCATAGGAGGTTAGTGAAGACAGAT | 5
ATCGCTAGGTAACCAAGTTCAGTGAATGCCGAAC | 3.74
GGAACGAGGGCATTCGAGTTGATACCATGGCGAT | 3.67
ATACCAAGGTGATCGTGAGGCCGTTGATACTAAC | 0.401
CCGAGTAGGCTATGGGGCATTCAGGCAACGGTGA | -0.947
GCTCGTAGATCAAGGTTAAGAAAGACTAAGCTAA | -0.0501
CATCAAAGTTCAAGGTAACGTAACAGAAAGCAGC | 4.01
ATATGTAGGTTAAGGGTCAATCAGGTTGGTTCGC | 5.61
TATACAGGGTTAAAGGCCAGAGTACGAATGTCGA | 2.09
CGAACTAGGTCAAGGACACTGAATCTCCGCACGC | 1.57
TAGGCTAGGTCAGATCGGGCCAGTATACGCTATA | 0.927
CGTCCAAGGTCAGCAGGTCAGTGATAGCGACGTG | 3.91
ATCTCTAGGTAACCAAGTTCGGTGAATGCCGAAC | 1.83
TCGAGTAGGTCAGTCGGGGCATTCAGCCAACATA | 5.3
TAGCCTAGGTCTTGCGGGCCAGTATAGTGTCGGC | -0.977
GCAGACGGGTGAAACGCAGGTAACTCAGGGTGGC | -0.555
GTACCAAGGTCAATAGGTCGTTGATGAGTAGGCG | 4.69

Sequence | PBM binding z-score
AGTCAAAGTTAATCTAGGTAACGTAAGATATGCT | -0.0868
CCGACTGGGGCAGAAAGGTTACCAAACCATCCGG | 0.877
CGTCCAAGGTCACAGGTCAGTGAAGAGATGACGG | 4.91
AGTCAAAGTTCAGGACTAGGTAACGTAAAGCACG | 2.4
GGAACGATGGCAAAGTTGATAGCATCTGTCGACG | -0.351
TCTATTAGTTGATTAGGGCGACCGAAACAGCGGA | 0.776
GCTCGGAGAACAAGGTCAGAGCTTTGTCCGTAGA | 1.5
CTCGAAAGGTCGTGCTCAGGGGAGTATACCAAAC | 3.14
TCTATTAGGTGATTAGGGCAACCGAAACAGCGGA | 0.268
CGATCTAGGTCATTGACAGGACAGTGAATAGTAA | 2.09
CCAGAGAGGTGAAAGGTAACTCAGTCTGGTACGC | 1.64
GGAACCAGGGCATTCGAGTTGATAGCATGGCGAT | 2.21
ACAGACAGGTGAGTGAAGGTAACCCAGCTGGACG | -0.336
CGTCCAAGGTAAAGGTCAGTGAAAGAGACTCGAA | 2.43
AGAATGAGGTTATTAAGATAAGGGAATTGCGGTC | 1.3
CCTATTTGGTCAGGAGGTCACACACCGGATATGA | 4.05
CCGACTGGGGCAGAAAGGTAACCATACCATCCGG | -0.526
TCTTGTAGATCACCAGGTTAAGAAAGCTGGCCAA | 0.86
CACGAAAGGTCGGTTGAGGTGAGTATACGGATAA | 2.37
GTACCAAGGTGAATAGGTCGGTGATGAGTAGGCG | 0.312
